Cy5 interf NS3h – counter-screen for HCV NS3 helicase inhibitors: fluorescence interference; fluorescence interference ratio at 100 µM; Cy5-dT15 DNA with NS3h; actives lie on both sides; signal over control mean, under 1 quenches; 16,000 compounds, 6% hits; AID 720488;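 active = compound fluorescence over control fluorescence at most 0.8, a quencher, or at least a set upper limit, an enhancer; inactive = ratio between 0.8 and the set upper limit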
HCV NS3h FP – hepatitis C NS3 helicase inhibition, primary screen | inhibition, % at 100 µM | NS3h Cy5-dT15 DNA binding, fluorescence polarization | 16,000 compounds, 1.6% hits | AID 687043;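 active = inhibition above the average over every tested compound plus 3 SD, cut at about 40% in these data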
Of the large screens only hits and unclear results are named; the others gave an inactive call. An excerpt weighted towards active compounds, which were near 7.6% of everything screened.

C#CCC(CC#C)(C(=O)OC)C(=O)OC	none
COc1ccc(C2CC(C(F)(F)F)n3nc(C(=O)Nc4cc(C(F)(F)F)ccc4Cl)c(Cl)c3N2)cc1OC (configuration not stated)	none
COc1ccc(NC(=O)c2c(NC(=O)C(Cl)(Cl)Cl)sc3c2CCC3)cc1	Cy5 interf NS3h 0.603
CCc1ccc(NC(=O)CN2C(=O)c3ccccc3C2=O)cc1	none
CCOC(=O)c1c(NC(=O)Cn2cnc([N+](=O)[O-])n2)sc2c1CCC2	Cy5 interf NS3h 0.57
O=C1/C(=C/c2ccccc2OCc2ccc([N+](=O)[O-])cc2)SC(=S)N1Cc1ccccc1	none
COc1cc(/C=C2/C(=O)N(c3ccccc3)N=C2C)cc(I)c1O	Cy5 interf NS3h 0.694
COCCN1C(=O)C(=O)C(=C(O)c2ccccc2)C1c1ccc(OC)cc1OC (configuration not stated)	none
CC1=C(C(=O)Nc2ccc(Cl)cc2)C(c2ccc(F)cc2)NC(=O)N1 (configuration not stated)	none
O=C1NC(=Nc2ccccc2)S/C1=C/c1ccc(O)cc1	Cy5 interf NS3h 1.3
O=C(NCc1ccc(F)cc1)c1ccccc1I	none
Nc1ccc(C(=O)c2ccc(N)c(N)c2)cc1N	none
O=C(O)c1ccc(C(=O)NCc2ccccc2)c(C(=O)O)c1	none
COc1ccc(-c2nnc(Nc3ccc4c(c3)nc(C)n4C)c3ccccc23)cc1	none
O=C1c2ccccc2C(=O)N1Cc1nc2ccccc2c(=O)o1	none
Cc1ccc(N2C(=O)CC(NCc3cccc(C(F)(F)F)c3)C2=O)cc1 (configuration not stated)	Cy5 interf NS3h 1.2
CCCOc1ccc(C(=O)Nc2ccccc2C(=O)OC)cc1	Cy5 interf NS3h 0.7
O=C(CSc1nc2ccc([N+](=O)[O-])cc2[nH]1)c1ccc(Br)cc1	Cy5 interf NS3h 0.61
CN(C)c1ccc(/C=C2\C(=O)c3cccc([N+](=O)[O-])c3C2=O)cc1	HCV NS3h FP 48.9
COc1cc(C(=O)Nc2ccc(NC(C)=O)cc2)c([N+](=O)[O-])cc1OC	none
CCc1ccc(OCC(=O)Nc2cc(Cl)cc(Cl)c2)cc1	none
O=C1NC(=S)S/C1=C/c1ccc(OCc2ccc(Cl)cc2)cc1	none
COc1ccc(/C(N)=N\OC(=O)c2ccc(C)c([N+](=O)[O-])c2)cc1	none
Cc1cc2ncn(C(=O)c3ccc([N+](=O)[O-])cc3)c2cc1C	none
O=C(Cc1ccc(F)cc1)NCC1CCCO1 (configuration not stated)	Cy5 interf NS3h 0.75
Cc1nc2sc3c(c2c(=O)n1-n1cccc1)CCCC3	none
O=C1C(c2ccccc2)=C(c2ccccc2)C(=O)N1O	none
Cc1ccc(C)n1-c1ccc(Br)cc1C(=O)O	HCV NS3h FP 49
O=[N+]([O-])c1cc(C(=S)N2CCOCC2)ccc1O	none
O=C(NCc1cccnc1)/C(=C/c1ccc(-c2cccc(Cl)c2)o1)NC(=O)c1ccccc1	none
Cc1cccc(C)c1NC(=O)CSc1nc2ccccc2[nH]1	none
CCN(CC)c1ccc(/C=C2/SC(=S)N(CNc3cccc(C)c3)C2=O)cc1	Cy5 interf NS3h 0.65
COc1ccccc1OCCCCOc1ccc(Cl)c(C)c1	none
CN(C)c1ccc(/C=N\NC(=O)C(O)(c2ccccc2)c2ccccc2)o1	none
O=C(NCCCN1CCOCC1)/C(=C/c1ccc(-c2cccc([N+](=O)[O-])c2)o1)NC(=O)c1ccccc1	none
O=C1NC(=S)N(c2ccc(Br)cc2)C(=O)/C1=C/c1ccc(O)c(Cl)c1	none
CC(=O)N1c2ccccc2CC(N2CCCCC2)c2ccccc21 (configuration not stated)	Cy5 interf NS3h 0.76
Cc1ccccc1NC1(c2ccccc2Cl)C(=O)c2ccccc2C1=O	Cy5 interf NS3h 0.74
O=C1NC(=S)S/C1=C\c1ccc(O)c(O)c1	none
Cc1cc(Nc2ccccc2)n(C(=O)c2ccc([N+](=O)[O-])cc2)n1	Cy5 interf NS3h 0.74
O=C1NC(=O)N(c2cccc(Br)c2)C(=O)/C1=C/c1ccc(O)c(Cl)c1	none
O=C1C2C3CCC(O3)C2C(=O)N1c1cccc([N+](=O)[O-])c1 (configuration not stated)	none
Cc1cc(Cl)ccc1OCC(=O)Nc1ccc(Cl)cn1	none
CC(Nc1cc(N2CCN(C)CC2)ccc1[N+](=O)[O-])c1ccc(Br)cc1 (configuration not stated)	none
COc1ccc(NC(=O)c2cccc(Cl)c2)cc1Cl	Cy5 interf NS3h 0.7
CC(N=C(NS(=O)(=O)c1ccccc1)c1ccccc1)C(=O)O (configuration not stated)	none
CCCC(=O)NC(c1ccc(C)cc1)c1c(OC(C)=O)ccc2ccccc12 (configuration not stated)	none
CS(=O)(=O)N(CC(=O)N(Cc1ccccc1)Cc1ccccc1)c1ccc(Cl)cc1	Cy5 interf NS3h 0.68
O=C1C2C3C=CC(C4CC34)C2C(=O)N1c1ccc(I)cc1 (configuration not stated)	none
O=C(Nc1c(C(=O)N2CCCCC2)cnn1-c1ccccc1)c1cccc(F)c1	none
O=C(Cc1ccccc1)NC(c1ccco1)c1c(O)ccc2ccccc12 (configuration not stated)	Cy5 interf NS3h 0.589
CCc1ccc(-c2nc3cc(NC(=O)COc4ccccc4[N+](=O)[O-])ccc3o2)cc1	none
O=C(Oc1cccc(C(=S)N2CCOCC2)c1)c1ccc([N+](=O)[O-])cc1	Cy5 interf NS3h 0.66
C=CCNC(=O)COc1cccc(C)c1	none
Cc1cccc(C2=N/C(=C/c3ccc([N+](=O)[O-])cc3)C(=O)N2c2ccc(O)cc2)c1	none
N/C(=N/OC(=O)c1ccc(Cl)c([N+](=O)[O-])c1)c1ccccc1Cl	none
CCc1ccc(NC(=O)C(=O)NCCc2ccc(F)cc2)cc1	Cy5 interf NS3h 0.686
COc1ccc(N=C2CC(C)(C)CC(=O)C2=C(O)/C=C/c2ccccc2)cc1	none
CN(C)c1ccc(/C=C2\C(=O)Oc3ccccc3C2=O)cc1	none
CCOC(=O)c1ccc(N2NC(=O)/C(=C/c3cc(Br)ccc3O)C2=O)cc1	Cy5 interf NS3h 0.685
Cc1ccccc1C(=O)Nc1cccc(NC(=O)c2ccc(Cl)c([N+](=O)[O-])c2)c1	Cy5 interf NS3h 0.71
CC1=NN(c2ccc(C)c(C)c2)C(=O)/C1=C/c1ccc([N+](=O)[O-])o1	Cy5 interf NS3h 0.68
CCOc1ccccc1NC(=O)CN(c1ccc(C)c(Cl)c1)S(C)(=O)=O	none
CC12c3ccccc3C(c3ccccc31)C1C(=O)N(c3cccc([N+](=O)[O-])c3)C(=O)C12 (configuration not stated)	none
O=C(CC1S/C(=N/N=C\c2ccccc2)NC1=O)Nc1ccccc1F (configuration not stated)	Cy5 interf NS3h 1.2
CCOc1ccc(NC(=S)NC(=O)/C=C/c2ccc(OC)c(OC)c2)c([N+](=O)[O-])c1	Cy5 interf NS3h 0.801
CCOC(=O)c1c(C)nc2n(/N=C\c3ccccc3[N+](=O)[O-])c3ccccc3n12	none
CC(=O)Nc1ccc(NC(=O)CCC(=O)O)cc1	Cy5 interf NS3h 0.63
COc1ccc(/C=N\N=C(\N)c2nonc2N)c(OC)c1	none
N/C(=N/OC(=O)c1ccc(Br)cc1)c1ccc([N+](=O)[O-])cc1	none
O=C(N/N=C\c1ccccc1O)/C(=C\c1ccc2c(c1)OCO2)NC(=O)c1ccccc1	none
Cc1cccc(Cl)c1NC(=O)C1CC(=O)N(c2ccc(Br)cc2)C1 (configuration not stated)	none

Assay outcomes (PubChem BioAssay)
